{
  "source": "PubChem BioAssay (NCI)",
  "note": "About 83,000 compounds went through this panel and 20% of them were active in at least one assay; those are over-represented in the sample as a whole.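 Testing used 96-well plates and a 48-hour single-concentration exposure. Example: -40 means 40% of the starting cells died.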 Values without a mark were called inactive. The source made the active and inactive calls. Rule for the calls: active = growth percent below 10; inactive = the rest.",
  "data": [
    {"test_system": "HL-60(TB) leukemia", "test": "NCI-60 one-dose screen, 48 h (100 = growth as untreated, 0 = no growth, -100 = all killed)", "conditions": "10 µM unless noted", "values": [
      {"smiles": "C=CCOc1ccc(/C(O)=C2\\C(=O)C(=O)N(c3nccs3)C2c2ccccc2F)cc1", "note": "(stereo not given)", "growth": "81.1%"},
      {"smiles": "CCN(CC)CCC(=O)Nc1cccc2c1C(=O)c1c(c(O)c3ccccc3c1O)C2=O", "growth": "27.8%"},
      {"smiles": "OCCNc1nc(Nc2ccc(Cl)c(Cl)c2)nc2ccccc12", "growth": "44.4%"},
      {"smiles": "C#Cc1cc2c(N)c(C(=O)c3cc(OC)c(OC)c(OC)c3)[nH]c2cc1OC", "growth": "-6.26% (active)"},
      {"smiles": "Nc1nc(Nc2ccc(Cl)cc2)nn1S(=O)(=O)c1ccc(-c2ccc(F)cc2)cc1", "growth": "110%"},
      {"smiles": "CCCCCSc1ccc2nc(NC(=O)OCC)sc2c1", "growth": "4.55% (active)"},
      {"smiles": "CN(CCNc1ccc(C(=N)N)cc1)c1ccc(C(=N)N)cc1", "growth": "91%"},
      {"smiles": "c1ccc2cc3c(Nc4ccc(N5CCOCC5)cc4)ccnc3cc2c1", "growth": "99.1%"},
      {"smiles": "CN1CCN(c2ccc(NC3=C(Cl)C(=O)c4ncccc4C3=O)cc2C(F)(F)F)CC1", "growth": "-16.2% (active)"},
      {"smiles": "COc1ccc2oc(=O)cc(-c3c(C#N)c(N)n4nc(N)c(C#N)c4c3C#N)c2c1", "growth": "96.4%"},
      {"smiles": "CCOC(=O)Cn1c(C)c(/C=N/NC(=O)c2cc3c(ccc4ccccc43)o2)c2ccccc21", "growth": "0.68% (active)"},
      {"smiles": "[N-]=[N+]=Nc1ncc(-c2ccc(C(F)(F)F)cc2)c(NC2CCCCCC2)n1", "growth": "-14.7% [100 µM] (active)"},
      {"smiles": "CCN1CCN(c2cc(C)c3cc(NC(=O)c4ccc(OC)c(OC)c4)ccc3n2)CC1", "growth": "1.42% (active)"},
      {"smiles": "C1CNC(C2=NCCN2)=N1", "growth": "109%"},
      {"smiles": "CCC1=C[C@H]2CN(CCc3c([nH]c4ccccc34)[C@@](C(=O)OC)(c3cc4c(cc3OC)N(C)[C@H]3[C@@](O)(C(=O)OC)[C@H](OC(C)=O)[C@]5(CC)[C@@H]6C[C@@H]6CN6CC[C@]43[C@@H]65)C2)C1", "growth": "-33.4% (active)"},
      {"smiles": "CC1(C)CCC(=NNC(N)=S)CC1", "growth": "109%"},
      {"smiles": "O=C1NC(=O)C(c2cnc3ccccn23)=C1c1cn2c3c(cc(F)cc13)CN(C(=O)N1CCCCC1)CC2", "growth": "48.1%"},
      {"smiles": "CC1CCN(CCCCCOc2ccc3oc4ccccc4c(=O)c3c2)CC1", "growth": "44.6%"},
      {"smiles": "CNC(=O)c1c(NC(=O)c2ccc(C(C)(C)C)cc2)sc2c1CCC(=O)C2", "growth": "-13.2% (active)"},
      {"smiles": "Cc1ccc(CCC(=O)Nc2ncc(Cc3cc(Cl)ccc3Cl)s2)o1", "growth": "-40.4% (active)"},
      {"smiles": "CN(C)c1ccc(/C=N/NC(=O)c2ccccc2Nc2cccc(C(F)(F)F)c2)cc1", "growth": "92.1%"},
      {"smiles": "CC(C)(C)c1cc(O)c(O)c(C(C)(C)C)c1", "growth": "4.04% (active)"},
      {"smiles": "COc1cc(NC(C)CCCNC(=O)CCC(=O)NCCCNCCCCCCCCCCNCCCNC(=O)CCC(=O)NCCCC(C)Nc2cc(OC)cc3cccnc23)c2ncccc2c1", "note": "(stereo not given)", "growth": "58.2% [8 µM]"},
      {"smiles": "CCCCCCCCCCCCNC(=O)[C@H]1CSC(c2ccc(OC)c(F)c2)N1", "note": "(stereo not given in full)", "growth": "-70.3% (active)"},
      {"smiles": "COc1cccc(-c2nn(-c3ccccc3)cc2-c2ccnc(NCCCNS(=O)(=O)c3ccc(C(F)(F)F)cc3)c2)c1", "growth": "12.4%"}
    ]}
  ]
}
